From PubChem BioAssay (EPA / NIEHS)
The source made the active and inactive calls. Rule for the calls: active = hit-call score of the fitted dose curve at least 0.9, where 1 is the maximum; inactive = score below 0.9.

The molecules below were run on urokinase plasminogen activator (uPA), PLAU (gene 5328) (assay: BSK_KF3CT_uPA: BioMAP Diversity Plus: KF3CT Assay for urokinase plasminogen activator (uPA) Biomarker Activity (AID 2283075)). Conditions: primary human keratinocytes with fibroblasts; actives raise or lower the signal.
Method in brief: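 ELISA read-out of uPA 24 h after dosing human skin keratinocytes co-cultured with foreskin fibroblasts. Signal change fitted both ways relative to DMSO; sulforhodamine B on parallel cultures marks overt cytotoxicity.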

Row | Structure (SMILES) | outcome | AC50
1 | O=C(O)CC(O)(CC(=O)O)C(=O)O | inactive | –
2 | COc1ccc(OC(F)(F)F)cc1CN[C@H]1CCCN[C@H]1c1ccccc1 | inactive | –
3 | CS(=O)(=O)c1ccc([C@@H](C[C@H]2CCC(=O)C2)C(=O)Nc2cnccn2)cc1Cl | inactive | –
4 | O=C1c2c(O)cccc2Cc2cccc(O)c21 | – | 27.8 µM (active)
5 | Cc1c(C)c2c(c(C)c1O)CCC(C)(COc1ccc(CC3SC(=O)NC3=O)cc1)O2 (stereo not given) | – | 12 µM (active)
6 | CCCCC(CC)COC(=O)CCCCCCCC(=O)OCC(CC)CCCC (stereo not given) | inactive | –
7 | C#CC(O)C(CC)CCCC (stereo not given) | inactive | –
8 | NCCOCCOCCN | inactive | –
9 | COC(=O)[C@H]1[C@H]2C[C@@H]3c4[nH]c5cc(OC)ccc5c4CCN3C[C@H]2C[C@@H](OC(=O)c2cc(OC)c(OC)c(OC)c2)[C@@H]1OC | inactive | –
10 | COC(=O)CCC(=O)OC | inactive | –
11 | CC(=O)O | inactive | –
12 | CC(=O)CC(c1ccccc1)c1c(O)c2ccccc2oc1=O (stereo not given) | inactive | –
13 | CC(=O)O[C@]1(C(C)=O)CC[C@H]2[C@@H]3C=C(Cl)C4=CC(=O)[C@@H]5C[C@@H]5[C@]4(C)[C@H]3CC[C@@]21C | inactive | –
14 | c1ccc2occc2c1 | inactive | –
15 | NC1CCCCC1 | inactive | –
16 | NC(=Nc1ccccc1)Nc1ccccc1 | inactive | –
17 | CCCCC(CC)COP(=O)(OCC(CC)CCCC)OCC(CC)CCCC (stereo not given) | inactive | –
18 | O=C(N[C@@H](c1ccccc1)[C@@H]1CCCCN1)c1cccc(C(F)(F)F)c1Cl | – | 32.5 µM (active)
19 | Oc1ccccc1O | – | 20 µM (active)
20 | CC(=O)[C@@]1(O)CC[C@H]2[C@@H]3CCC4=CC(=O)CC[C@]4(C)[C@H]3CC[C@@]21C | inactive | –
21 | CCCCOC(=O)CCCCC(=O)OCCCC | inactive | –
22 | CCc1nc(N)nc(N)c1-c1ccc(Cl)cc1 | inactive | –
23 | CO[C@@H]1COCC[C@@H]1N[C@@H]1CC[C@@](C(=O)N2CCc3ncc(C(F)(F)F)cc3C2)(C(C)C)C1 | inactive | –
24 | O=C1OC(c2ccc(O)cc2)(c2ccc(O)cc2)c2ccccc21 | inactive | –
25 | CN(C)CCCN1c2ccccc2Sc2ccc(Cl)cc21 | – | 30.3 µM (active)
26 | Nc1nc(=S)c2[nH]cnc2[nH]1 | inactive | –
27 | CC(C)OC(=O)C(C)(C)Oc1ccc(C(=O)c2ccc(Cl)cc2)cc1 | inactive | –
28 | CCCCC(CC)CO (stereo not given) | inactive | –
29 | CCCCCCC(C=O)=Cc1ccccc1 | inactive | –
30 | CCOCCOCCO | inactive | –

These molecules were tested on CD40, CD40 (gene 958) (assay: BSK_LPS_CD40: BioMAP Diversity Plus: LPS Assay for CD40 Biomarker Activity (AID 2283076)). Conditions: primary human HUVEC with PBMC; actives raise or lower the signal.
Method in brief: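 ELISA readout of CD40 in HUVEC/PBMC co-culture (BSK_LPS system), 24 h post-dosing; bidirectional curve fit, DMSO baseline; parallel SRB total-protein staining for cytotoxicity.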

Row | Structure (SMILES) | outcome | AC50
31 | O=C(O)CC(O)(CC(=O)O)C(=O)O | inactive | –
32 | COc1ccc(OC(F)(F)F)cc1CN[C@H]1CCCN[C@H]1c1ccccc1 | – | 26.6 µM (active)
33 | CS(=O)(=O)c1ccc([C@@H](C[C@H]2CCC(=O)C2)C(=O)Nc2cnccn2)cc1Cl | inactive | –
34 | O=C1c2c(O)cccc2Cc2cccc(O)c21 | inactive | –
35 | Cc1c(C)c2c(c(C)c1O)CCC(C)(COc1ccc(CC3SC(=O)NC3=O)cc1)O2 (stereo not given) | – | 28.7 µM (active)
36 | CCCCC(CC)COC(=O)CCCCCCCC(=O)OCC(CC)CCCC (stereo not given) | inactive | –
37 | C#CC(O)C(CC)CCCC (stereo not given) | inactive | –
38 | NCCOCCOCCN | inactive | –
39 | COC(=O)[C@H]1[C@H]2C[C@@H]3c4[nH]c5cc(OC)ccc5c4CCN3C[C@H]2C[C@@H](OC(=O)c2cc(OC)c(OC)c(OC)c2)[C@@H]1OC | – | 23.5 µM (active)
40 | COC(=O)CCC(=O)OC | inactive | –
41 | CC(=O)O | inactive | –
42 | CC(=O)CC(c1ccccc1)c1c(O)c2ccccc2oc1=O (stereo not given) | inactive | –
43 | CC(=O)O[C@]1(C(C)=O)CC[C@H]2[C@@H]3C=C(Cl)C4=CC(=O)[C@@H]5C[C@@H]5[C@]4(C)[C@H]3CC[C@@]21C | – | 31.5 µM (active)
44 | c1ccc2occc2c1 | inactive | –
45 | NC1CCCCC1 | inactive | –
46 | NC(=Nc1ccccc1)Nc1ccccc1 | inactive | –
47 | CCCCC(CC)COP(=O)(OCC(CC)CCCC)OCC(CC)CCCC (stereo not given) | inactive | –
48 | O=C(N[C@@H](c1ccccc1)[C@@H]1CCCCN1)c1cccc(C(F)(F)F)c1Cl | – | 20 µM (active)
49 | Oc1ccccc1O | – | 7.33 µM (active)
50 | CC(=O)[C@@]1(O)CC[C@H]2[C@@H]3CCC4=CC(=O)CC[C@]4(C)[C@H]3CC[C@@]21C | inactive | –
51 | CCCCOC(=O)CCCCC(=O)OCCCC | inactive | –
52 | CCc1nc(N)nc(N)c1-c1ccc(Cl)cc1 | inactive | –
53 | CO[C@@H]1COCC[C@@H]1N[C@@H]1CC[C@@](C(=O)N2CCc3ncc(C(F)(F)F)cc3C2)(C(C)C)C1 | inactive | –
54 | O=C1OC(c2ccc(O)cc2)(c2ccc(O)cc2)c2ccccc21 | – | 31.5 µM (active)
55 | CN(C)CCCN1c2ccccc2Sc2ccc(Cl)cc21 | – | 25.3 µM (active)
56 | Nc1nc(=S)c2[nH]cnc2[nH]1 | inactive | –
57 | CC(C)OC(=O)C(C)(C)Oc1ccc(C(=O)c2ccc(Cl)cc2)cc1 | – | 29.4 µM (active)
58 | CCCCC(CC)CO (stereo not given) | inactive | –
59 | CCCCCCC(C=O)=Cc1ccccc1 | inactive | –
60 | CCOCCOCCO | inactive | –

These molecules were tested on E-selectin (Homo sapiens) (UniProt P16581) (assay: BSK_LPS_Eselectin: BioMAP Diversity Plus: LPS Assay for Eselectin Biomarker Activity (AID 2283077)). Conditions: primary human HUVEC with PBMC; actives raise or lower the signal.
Sequence of E-selectin (Homo sapiens) (P16581 whole entry, looked up): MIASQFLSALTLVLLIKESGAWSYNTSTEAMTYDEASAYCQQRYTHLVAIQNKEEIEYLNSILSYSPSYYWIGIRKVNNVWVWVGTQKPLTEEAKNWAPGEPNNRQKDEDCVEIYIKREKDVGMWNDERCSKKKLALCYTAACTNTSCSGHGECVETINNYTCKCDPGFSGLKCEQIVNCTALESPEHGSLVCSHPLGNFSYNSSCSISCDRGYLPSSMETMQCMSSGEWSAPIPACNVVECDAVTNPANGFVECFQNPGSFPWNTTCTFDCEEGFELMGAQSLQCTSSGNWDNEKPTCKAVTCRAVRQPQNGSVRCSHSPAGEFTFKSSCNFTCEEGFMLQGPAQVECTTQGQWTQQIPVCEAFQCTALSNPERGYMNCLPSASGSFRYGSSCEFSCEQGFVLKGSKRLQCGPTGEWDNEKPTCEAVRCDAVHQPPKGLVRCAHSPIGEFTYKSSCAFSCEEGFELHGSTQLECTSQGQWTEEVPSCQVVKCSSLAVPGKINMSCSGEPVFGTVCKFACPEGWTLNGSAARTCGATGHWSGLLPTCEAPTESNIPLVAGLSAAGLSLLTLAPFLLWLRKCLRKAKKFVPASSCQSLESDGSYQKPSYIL
Method in brief: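 ELISA readout of E-selectin, 24 h post-dose, HUVEC + PBMC co-culture (LPS system). Gain or loss of signal vs DMSO baseline, bidirectional fit.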

Row | Structure (SMILES) | outcome | AC50
61 | O=C(O)CC(O)(CC(=O)O)C(=O)O | inactive | –
62 | COc1ccc(OC(F)(F)F)cc1CN[C@H]1CCCN[C@H]1c1ccccc1 | inactive | –
63 | CS(=O)(=O)c1ccc([C@@H](C[C@H]2CCC(=O)C2)C(=O)Nc2cnccn2)cc1Cl | inactive | –
64 | O=C1c2c(O)cccc2Cc2cccc(O)c21 | inactive | –
65 | Cc1c(C)c2c(c(C)c1O)CCC(C)(COc1ccc(CC3SC(=O)NC3=O)cc1)O2 (stereo not given) | – | 30.3 µM (active)
66 | CCCCC(CC)COC(=O)CCCCCCCC(=O)OCC(CC)CCCC (stereo not given) | inactive | –
67 | C#CC(O)C(CC)CCCC (stereo not given) | inactive | –
68 | NCCOCCOCCN | inactive | –
69 | COC(=O)[C@H]1[C@H]2C[C@@H]3c4[nH]c5cc(OC)ccc5c4CCN3C[C@H]2C[C@@H](OC(=O)c2cc(OC)c(OC)c(OC)c2)[C@@H]1OC | inactive | –
70 | COC(=O)CCC(=O)OC | inactive | –
71 | CC(=O)O | inactive | –
72 | CC(=O)CC(c1ccccc1)c1c(O)c2ccccc2oc1=O (stereo not given) | inactive | –
73 | CC(=O)O[C@]1(C(C)=O)CC[C@H]2[C@@H]3C=C(Cl)C4=CC(=O)[C@@H]5C[C@@H]5[C@]4(C)[C@H]3CC[C@@]21C | inactive | –
74 | c1ccc2occc2c1 | inactive | –
75 | NC1CCCCC1 | inactive | –
76 | NC(=Nc1ccccc1)Nc1ccccc1 | inactive | –
77 | CCCCC(CC)COP(=O)(OCC(CC)CCCC)OCC(CC)CCCC (stereo not given) | inactive | –
78 | O=C(N[C@@H](c1ccccc1)[C@@H]1CCCCN1)c1cccc(C(F)(F)F)c1Cl | – | 5.55 µM (active)
79 | Oc1ccccc1O | inactive | –
80 | CC(=O)[C@@]1(O)CC[C@H]2[C@@H]3CCC4=CC(=O)CC[C@]4(C)[C@H]3CC[C@@]21C | inactive | –
81 | CCCCOC(=O)CCCCC(=O)OCCCC | inactive | –
82 | CCc1nc(N)nc(N)c1-c1ccc(Cl)cc1 | inactive | –
83 | CO[C@@H]1COCC[C@@H]1N[C@@H]1CC[C@@](C(=O)N2CCc3ncc(C(F)(F)F)cc3C2)(C(C)C)C1 | inactive | –
84 | O=C1OC(c2ccc(O)cc2)(c2ccc(O)cc2)c2ccccc21 | inactive | –
85 | CN(C)CCCN1c2ccccc2Sc2ccc(Cl)cc21 | inactive | –
86 | Nc1nc(=S)c2[nH]cnc2[nH]1 | inactive | –
87 | CC(C)OC(=O)C(C)(C)Oc1ccc(C(=O)c2ccc(Cl)cc2)cc1 | inactive | –
88 | CCCCC(CC)CO (stereo not given) | inactive | –
89 | CCCCCCC(C=O)=Cc1ccccc1 | inactive | –
90 | CCOCCOCCO | inactive | –
